A short description of assay [1]: compounds binding Alexa647 anti-His antibody – biochemical, small-molecule microarray, 635 nm fluorescence, artefact control for SMM control protein annotation, primary screen (AID 1128).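 Note: score merges feature fluorescence with signal-to-noise for each printed compound spot.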 As to conditions: higher = more signal.
Assay [2] has as its system Human papillomavirus type 1a E7 protein (residues 1-88). Description: HPV1a E7 small-molecule binders, primary screen, biochemical, small-molecule microarray, residues 1-88, 635 nm (AID 1129). Conditions: small-molecule microarray binding, fluorescence 635 nm; higher = more signal.
The target in assay [3] is Focal adhesion kinase 1 (Homo sapiens) (UniProt Q05397). Kind of assay: PTK2 protein binding on printed compound slides – biochemical, small-molecule microarray, 635/667 nm fluorescence, BSA, DTT, primary screen (AID 1130).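 Note: composite of spot emission at 667 nm and signal to noise over triplicate slides.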 As to conditions: 635 nm fluorescence, higher = more signal.
Focal adhesion kinase 1 (Homo sapiens), sequence (Q05397 whole entry, looked up): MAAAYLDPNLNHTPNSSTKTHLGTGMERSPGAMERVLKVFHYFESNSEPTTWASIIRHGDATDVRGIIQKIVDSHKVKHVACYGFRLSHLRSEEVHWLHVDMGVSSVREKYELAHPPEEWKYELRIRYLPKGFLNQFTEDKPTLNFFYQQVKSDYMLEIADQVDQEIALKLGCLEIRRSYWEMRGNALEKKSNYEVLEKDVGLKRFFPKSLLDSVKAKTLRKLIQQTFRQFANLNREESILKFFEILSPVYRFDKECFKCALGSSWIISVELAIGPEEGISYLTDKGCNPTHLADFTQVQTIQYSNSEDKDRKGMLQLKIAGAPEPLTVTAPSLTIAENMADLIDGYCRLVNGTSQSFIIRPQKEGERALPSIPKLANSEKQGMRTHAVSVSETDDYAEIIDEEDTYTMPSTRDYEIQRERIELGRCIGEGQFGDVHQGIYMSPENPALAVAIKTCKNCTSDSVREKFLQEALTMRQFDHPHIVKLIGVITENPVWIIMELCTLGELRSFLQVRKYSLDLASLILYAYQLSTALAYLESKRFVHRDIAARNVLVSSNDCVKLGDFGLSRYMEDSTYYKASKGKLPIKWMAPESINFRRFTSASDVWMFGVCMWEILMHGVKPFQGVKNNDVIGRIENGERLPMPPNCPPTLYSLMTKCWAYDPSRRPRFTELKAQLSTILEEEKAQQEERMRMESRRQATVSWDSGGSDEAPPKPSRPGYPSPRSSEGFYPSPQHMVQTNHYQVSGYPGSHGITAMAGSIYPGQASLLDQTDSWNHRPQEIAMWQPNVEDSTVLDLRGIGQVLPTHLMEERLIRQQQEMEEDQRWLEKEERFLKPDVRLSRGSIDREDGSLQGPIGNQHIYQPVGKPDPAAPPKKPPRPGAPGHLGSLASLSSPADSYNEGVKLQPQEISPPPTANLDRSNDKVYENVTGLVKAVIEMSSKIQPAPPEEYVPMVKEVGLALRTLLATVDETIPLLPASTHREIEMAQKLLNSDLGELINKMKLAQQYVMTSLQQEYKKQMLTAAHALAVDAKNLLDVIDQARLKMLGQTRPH
The subject of assay [4] is Fibrinogen (Alexa647-labelled). Kind of assay: Alexa647-fibrinogen binding to printed small molecules – biochemical, small-molecule microarray, 635/667 nm fluorescence, artefact control for SMM control-protein annotation, profiling panel (AID 1131).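 Note: z-score merges 667 nm fluorescence with per-spot signal-to-noise over triplicate slides.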 Conditions: fibrinogen-A647 binding fluorescence, higher = more signal.
For assay [5], the target named is Follistatin (Homo sapiens) (UniProt P19883). Kind of assay: FST protein binding to printed compounds – biochemical, small-molecule microarray, 635/667 nm fluorescence, primary screen (AID 1132). Conditions: 635 nm fluorescence, higher = more signal.
Follistatin (Homo sapiens), sequence (P19883 whole entry, looked up): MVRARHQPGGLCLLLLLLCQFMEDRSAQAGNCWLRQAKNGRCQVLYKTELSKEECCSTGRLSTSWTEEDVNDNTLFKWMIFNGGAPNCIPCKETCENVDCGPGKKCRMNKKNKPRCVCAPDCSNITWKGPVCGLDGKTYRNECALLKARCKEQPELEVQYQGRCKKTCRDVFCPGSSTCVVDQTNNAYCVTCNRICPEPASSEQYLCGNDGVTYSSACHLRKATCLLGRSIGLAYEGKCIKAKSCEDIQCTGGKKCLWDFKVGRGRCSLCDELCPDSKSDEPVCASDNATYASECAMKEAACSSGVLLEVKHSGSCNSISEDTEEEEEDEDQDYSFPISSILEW
For assay [6], the target named is Fibroblast growth factor 2 (Homo sapiens) (UniProt P09038). Kind of assay: basic fibroblast growth factor binding to printed compounds – biochemical, small-molecule microarray, 635/667 nm fluorescence, primary screen (AID 1133). As to conditions: FGF2, fluorescence 635/667, higher = more signal.
Fibroblast growth factor 2 (Homo sapiens), sequence (P09038 whole entry, looked up): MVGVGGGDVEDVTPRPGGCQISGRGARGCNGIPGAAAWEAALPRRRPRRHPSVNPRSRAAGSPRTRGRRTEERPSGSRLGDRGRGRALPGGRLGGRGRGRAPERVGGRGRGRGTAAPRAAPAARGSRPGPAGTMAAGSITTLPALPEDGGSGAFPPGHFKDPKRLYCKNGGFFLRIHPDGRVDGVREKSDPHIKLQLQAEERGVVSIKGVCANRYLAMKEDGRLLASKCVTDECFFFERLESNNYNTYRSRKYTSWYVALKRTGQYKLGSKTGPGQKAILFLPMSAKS
Assay [7] can be described thus: JC-1 mitochondrial potential readout, lung cancer cells – cell-based, A549, JC-1 fluorescence, basal, 24 h, 100 nL, profiling panel (AID 1138).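 Note: A549 lung adenocarcinoma cells under basal conditions with no added stimulus; test concentration not given here.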 As to conditions: higher = more signal.
A further assay relates to Lefty1. Kind of assay: Lefty1 protein binding to printed compounds – biochemical, small-molecule microarray, 635/667 nm fluorescence, primary screen (AID 1139). As to conditions: fluorescence 635/667, higher = more signal.
Assay [8] relates to wheat germ agglutinin (Triticum aestivum), Alexa647-labelled. Description: Alexa647-WGA lectin binding to printed small molecules – biochemical, small-molecule microarray, 635/667 nm fluorescence, artefact control for SMM control-protein annotation, profiling panel (AID 1140).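 Note: score merges 667 nm feature emission with signal to noise over triplicate slides.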 Conditions: WGA-A647 binding, 635 nm fluorescence, higher = more signal.
In assay [9] the target is Luciferin 4-monooxygenase (Photinus pyralis) (UniProt P08659). Kind of assay: inhibition of purified Photinus pyralis luciferase – biochemical, luminescence, purified enzyme, 2006 set, primary screen (AID 1141).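 Note: cell-free assay with purified firefly luciferase at 100 ng per well in PBS; test concentration not given here.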 As to conditions: purified firefly luciferase, SteadyGlo luminescence, 30 min; higher = more signal, called active from +8 up or from −8 down.
Luciferin 4-monooxygenase (Photinus pyralis), sequence (P08659 whole entry, looked up): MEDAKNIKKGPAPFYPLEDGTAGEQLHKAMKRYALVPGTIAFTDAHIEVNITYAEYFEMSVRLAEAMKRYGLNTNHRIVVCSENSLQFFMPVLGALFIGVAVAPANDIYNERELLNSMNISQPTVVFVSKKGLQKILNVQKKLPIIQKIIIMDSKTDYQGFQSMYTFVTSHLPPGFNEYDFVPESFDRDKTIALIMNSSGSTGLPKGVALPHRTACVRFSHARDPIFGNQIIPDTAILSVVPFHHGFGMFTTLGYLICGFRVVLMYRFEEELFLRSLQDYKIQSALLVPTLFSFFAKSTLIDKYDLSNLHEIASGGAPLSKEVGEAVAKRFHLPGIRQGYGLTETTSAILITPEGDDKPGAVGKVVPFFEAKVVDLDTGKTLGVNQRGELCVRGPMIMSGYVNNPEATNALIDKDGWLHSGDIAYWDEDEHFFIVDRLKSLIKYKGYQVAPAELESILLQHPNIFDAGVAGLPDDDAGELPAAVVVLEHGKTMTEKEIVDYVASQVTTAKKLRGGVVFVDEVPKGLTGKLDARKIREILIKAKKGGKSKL
In assay [10] the test system is Wnt5a (protein binding on small-molecule microarray). Kind of assay: small molecules binding Wnt5a protein – biophysical, small-molecule microarray, 635/667 nm fluorescence, primary screen (AID 1142).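 Note: fluorescence read at 667 nm with signal to noise per printed feature.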 As to conditions: 635 nm fluorescence, higher = more signal.
A short description of assay [11]: ATP-based viability of Huh7 replicon cells – cell-based, CellTiter-Glo luminescence, basal, 48 h, cytotoxicity control for HCV replication inhibitor project, primary screen (AID 1143).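 Note: Huh7 hepatoma cells carrying a hepatitis C replication reporter with no stimulus; test concentration not given here.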 As to conditions: higher = more signal, called active from +8 up or from −8 down.
A short description of assay [12]: Pseudomonas biofilm growth suppression – PAO1 strain, BacTiter-Glo luminescence, LB-PBS, primary screen (AID 1144). As to conditions: P. aeruginosa PAO1 biofilm, 12 h, higher = more signal.
The nature of assay [13]: basal CRE-LacZ reporter activity in PC12 – cell-based, unstimulated, primary screen (AID 1145). As to conditions: no forskolin, luminescence, 4.5 h, higher = more signal, called active from +8 up or from −8 down.
Assay [14] in a line: forskolin-driven CRE-LacZ activity in PC12 – cell-based, CRE-LacZ reporter, forskolin-stimulated, primary screen (AID 1146).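 Note: PC12 cells with 6xCRE LacZ reporter stimulated by forskolin 10 µM; beta-galactosidase reporter signal reflecting CREB driven transcription.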 Conditions: luminescence, 4.5 h, higher = more signal, called active from +8 up or from −8 down.
For assay [15], the target named is Streptavidin (Streptomyces avidinii) (UniProt P22629). Kind of assay: compounds binding control protein streptavidin – biophysical, small-molecule microarray, 635/667 nm fluorescence, artefact control for SMM compound annotation, primary screen (AID 1147).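 Note: signal reflects streptavidin binding to arrayed compounds as a control protein.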 Conditions: higher = more signal.
Streptavidin (Streptomyces avidinii), sequence (P22629 whole entry, looked up): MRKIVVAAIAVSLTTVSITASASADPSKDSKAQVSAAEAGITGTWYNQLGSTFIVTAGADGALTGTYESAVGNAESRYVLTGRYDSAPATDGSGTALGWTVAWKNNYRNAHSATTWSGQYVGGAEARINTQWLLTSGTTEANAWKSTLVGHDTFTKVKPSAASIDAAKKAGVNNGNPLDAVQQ
Assay [16] can be described thus: probe aInhba binding on compound microarray – biochemical, small-molecule microarray, 635/667 nm fluorescence, primary screen (AID 1148).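 Note: score merges 667nm spot fluorescence with signal-to-noise for antibody binding to printed compounds.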 Conditions: higher = more signal.
The target in assay [17] is Torsin-1A (Homo sapiens) (UniProt O14656). Kind of assay: TOR1A wild-type binding on microarray – cell lysate, small-molecule microarray, lysate, 635/667 nm, primary screen (AID 1149). As to conditions: COS7 hTOR1A-WT lysate, 635 nm fluorescence, higher = more signal.
Torsin-1A (Homo sapiens), sequence (O14656 whole entry, looked up): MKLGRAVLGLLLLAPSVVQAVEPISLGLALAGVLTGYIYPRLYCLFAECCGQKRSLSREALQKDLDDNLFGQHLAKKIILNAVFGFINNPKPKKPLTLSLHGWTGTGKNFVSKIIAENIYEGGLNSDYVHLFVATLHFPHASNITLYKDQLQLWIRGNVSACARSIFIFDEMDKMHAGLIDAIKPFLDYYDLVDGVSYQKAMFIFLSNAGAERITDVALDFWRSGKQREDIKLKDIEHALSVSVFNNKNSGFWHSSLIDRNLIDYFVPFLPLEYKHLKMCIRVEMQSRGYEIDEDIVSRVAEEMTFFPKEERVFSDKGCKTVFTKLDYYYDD
For assay [18] the target is unchanged. Kind of assay: torsin A mutant lysate binding on microarrays – cell lysate, small-molecule microarray, COS7 lysate, 635/667 nm fluorescence, primary screen (AID 1150).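 Note: score pools 667 nm emission and signal to noise measuring lysate protein binding.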 Conditions: COS7 hTOR1A mutant lysate, 635 nm fluorescence, higher = more signal.
Assay [19] relates to Sonic hedgehog protein (Shh). Kind of assay: Sonic hedgehog microarray binding compounds – biochemical, small-molecule microarray, 635/667 nm fluorescence, primary screen (AID 1151).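 Note: Shh protein binding to compounds spotted on small-molecule microarray slides; score combines spot fluorescence intensity with signal-to-noise across triplicate slides.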 As to conditions: 635 nm fluorescence, higher = more signal.

The structures appear in SMILES notation. The source made the active and inactive calls. Unless noted, the rule behind the calls is not given here.

As to `CCOC(=O)C1=CCC(c2ccc([N+](=O)[O-])cc2)N(S(=O)(=O)c2ccc(C)cc2)C1` (stereo not given), the composite z-score in assay [1] was 0.711; in [2], 0.915; in assay [3] it was 0.801; in [4] it was -0.0411; in assay [5], 0.261; in assay [6], -0.277. For the same compound, the composite z-score was -0.023 with Lefty1; 0.44 in [8]; 0.0898 in assay [10]; 0.653 in assay [15]; 0.111 in assay [16]; 0.242 with Torsin-1A (Homo sapiens) [17]. For the same compound, the composite z-score with Torsin-1A (Homo sapiens) [18] was 0.103; in [19], -0.377. Moreover, the z-score in assay [7] was 1.15; in [9], 1.95 (inactive); in assay [11], -3.94 (inactive); in [12] it was 0.203 (inactive); in [13] it was 0.687 (inactive); in [14], 0.264 (inactive).
In the case of `O=C1O[C@@H](c2ccccc2)[C@@H](c2ccccc2)N2[C@@H](c3ccc(OCCO)cc3)[C@]3(C(=O)Nc4ccc(C#CC5=CCCCC5)cc43)[C@@H](C(=O)O)[C@H]12`, the composite z-score is 1.42 in assay [1]; 1.01 in assay [2]; 1.31 in [3]; 0.865 in assay [4]; 0.878 in assay [5]; 0.34 in [6]. Further, the composite z-score in the assay on Lefty1 worked out at 0.46; in [8] it was 0.997; in assay [10] it was 0.411; in assay [15], 1.22; in [16] it was 0.0895; in the assay with Torsin-1A (Homo sapiens) [17] it was 0.0714. The composite z-score with Torsin-1A (Homo sapiens) [18] came out at 0.97; in assay [19], 0.658. For the same compound, the z-score in assay [7] was -2.48; in [9], -6.59 (inactive); in assay [11] it was -2.22 (inactive); in [12], -0.761 (inactive); in assay [13] it was -0.348 (inactive); in assay [14] it was 7.68 (inactive).
As to `CCOC(=O)C[C@H]1[C@H](OC(=O)c2ccc(-c3ccccc3)cc2)[C@@H](NC(=O)Cc2ccc(OC)cc2)c2cc(OCCCO)ccc2N1C(=O)c1ccc2ccccc2n1`, the composite z-score was 0.262 in assay [1]; 0.644 in assay [2]; 0.529 in [3]; 0.897 in [4]; -0.0303 in assay [5]; -0.433 in assay [6]. In addition, the composite z-score with Lefty1 is 0.484; in assay [8] it was 0.419; in [10], 0.163; in assay [15], 0.8; in assay [16], -0.0468; with Torsin-1A (Homo sapiens) [17] it was 0.33. Further, the figures for the composite z-score (in the assay with Torsin-1A (Homo sapiens) [18]; in assay [19]) were -0.0342 and -0.525, respectively. The z-score in assay [7] is 0.895; in [9], -0.639 (inactive); in assay [11] it was 0.429 (inactive); in [12] it was 0.26 (inactive); in assay [13] it was -0.0529 (inactive); in assay [14], -0.489 (inactive).
As to `COC(=O)[C@@]1(Cc2ccc(OC)cc2)[C@H]2c3cc(C(=O)N4CCCC4)n(CCc4c[nH]c5cc(F)ccc45)c3C[C@H]2CN1C(=O)c1ccccc1`, the composite z-score in assay [1] was 1.46; in assay [2] it was 1.25; in assay [3] it was 0.861; in assay [4], 0.994; in assay [5] it was 1.23; in [6], 0.303. Further, the composite z-score in the assay with Lefty1 worked out at 0.0312; in assay [8], 1.18; in assay [10] it was 0.313; in [15] it was 2.19; in assay [16], 0.636; in the assay with Torsin-1A (Homo sapiens) [17], 0.188. The composite z-score was 1.25 with Torsin-1A (Homo sapiens) [18] and 0.133 in assay [19]. Also, the z-score in assay [7] is 0.509; in assay [9] it was 0.378 (inactive); in assay [11], -1.26 (inactive); in assay [12], -0.0146 (inactive); in [13] it was 0.773 (inactive); in assay [14], 0.199 (inactive).
In the case of `C=CCC(OC(C)=O)[C@@H]1[C@@H](N(Cc2cccc3ccccc23)C(=O)c2ccc(C)cc2)c2cc(OCCCO)ccc2N1C(=O)Cc1ccc(OC)cc1` (stereo not given in full), the composite z-score is 0.0508 in [1]; -0.0914 in assay [2]; 0.183 in assay [3]; 0.342 in assay [4]; 0.695 in assay [5]; -0.148 in assay [6]. Besides, the composite z-score with Lefty1 was 0.203; in [8], 0.275; in [10], -0.0466; in [15], 0.547; in [16], -0.189; in the assay with Torsin-1A (Homo sapiens) [17], 0.291. Further, the results for the composite z-score (with Torsin-1A (Homo sapiens) [18]; in assay [19]) were 0.553 and 0.562, respectively. The z-score was 1.3 in assay [7]; 0.0544 (inactive) in [9]; -0.798 (inactive) in [11]; -0.738 (inactive) in [12]; -0.402 (inactive) in assay [13]; -0.281 (inactive) in assay [14].
